From PubChem BioAssay AID1619 (SRMLSC, 2009)
Hit rate of the full screen: of about 220,000 compounds, about 830 (0.38%) were called active. The list is a sample of the results. Entries with a potency or affinity are not part of this list. Values without a mark were called inactive.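 Rule for the calls: active = compound inhibiting the enzyme by more than half at any dose during confirmatory dose-response retesting; inconclusive = strong single-dose inhibitors picked by rank but not retested; inactive = the rest.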

biological target: Leucine aminopeptidase (Plasmodium falciparum (isolate 3D7)) (UniProt Q8IL11); assay: P. falciparum M17LAP inhibitors, primary screen, biochemical, fluorogenic H-Leu-NHMec substrate, 1536-well (AID 1619); conditions: recombinant M17LAP, H-Leu-NHMec fluorogenic kinetic assay; at 30 µM; hits give high values;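 note: plate controls were full reaction with DMSO carrier for no effect and no enzyme background for full effect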
Sequence (Q8IL11 whole entry, looked up): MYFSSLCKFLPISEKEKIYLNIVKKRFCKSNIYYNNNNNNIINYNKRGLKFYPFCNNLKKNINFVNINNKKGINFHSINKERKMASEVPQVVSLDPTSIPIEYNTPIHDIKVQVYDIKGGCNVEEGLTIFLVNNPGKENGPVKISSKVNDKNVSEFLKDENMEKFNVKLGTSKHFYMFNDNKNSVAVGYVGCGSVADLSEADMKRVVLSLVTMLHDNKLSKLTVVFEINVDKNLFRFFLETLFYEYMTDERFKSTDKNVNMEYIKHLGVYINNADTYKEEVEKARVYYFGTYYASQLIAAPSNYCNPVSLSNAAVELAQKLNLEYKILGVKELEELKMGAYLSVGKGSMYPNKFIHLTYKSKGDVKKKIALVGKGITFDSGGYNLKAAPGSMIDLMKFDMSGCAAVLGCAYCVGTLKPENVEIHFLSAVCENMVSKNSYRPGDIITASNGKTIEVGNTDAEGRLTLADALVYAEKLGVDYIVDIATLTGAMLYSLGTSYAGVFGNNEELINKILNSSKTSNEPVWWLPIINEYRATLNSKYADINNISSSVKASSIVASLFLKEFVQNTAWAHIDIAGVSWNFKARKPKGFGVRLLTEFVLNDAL

Question: `CC(C)CCC1(CCNC(=O)c2cccs2)CCOC(C)(C)C1` (centres undefined) was tested. Which inhibition did it give?
Answer: 0.32%

Question: Which inhibition does the source give for `Cc1ccc(S(=O)(=O)n2nc(-c3ccco3)nc2N)cc1` here?
Answer: -3.51%

Question: How did the inhibition turn out when `O=C(NCCSCc1ccccc1)c1cc(S(=O)(=O)N2CCOCC2)ccc1F` was run?
Answer: 6.12%

Question: Which inhibition does the source give for `CC(C(O)C12CC3CC(CC(C3)C1)C2)N1CCCCC1` (centres undefined) here?
Answer: 9.11%

Question: Which inhibition does the source give for `Cc1nn(-c2ccccc2)c(C)c1/C=C/C(=O)OC(C)C(=O)Nc1ncc(Cl)cc1Cl` (centres undefined) here?
Answer: -12.7%

Question: Which inhibition does the source give for `Cc1cc(=O)n(CNC(=O)c2ccccc2)c(=S)[nH]1` here?
Answer: -9.25%

Question: For `O=C(CSc1nncs1)Nc1ccc2c(c1)OCCO2`, which inhibition is on record?
Answer: 23.5%

Question: Which inhibition does the source give for `Cn1cnnc1SCC(=O)Nc1ccc2c(c1)CCC2` here?
Answer: 42.8%

Question: Which inhibition does the source give for `CC(C)Cc1c(O)nc(SCC(=O)Nc2ccc3c(c2)CCC3)[nH]c1=O` here?
Answer: 54.1%

Question: How did the inhibition turn out when `Nc1cc(=O)[nH]c(SCC(=O)Nc2ccc3c(c2)CCC3)n1` was run?
Answer: 53.8%

Question: Which inhibition does the source give for `O=C(CSc1nc2ccc(Cl)cc2[nH]1)Nc1ccc2c(c1)CCC2` here?
Answer: 3.87%

Question: For `O=C(CSc1nccc(=O)[nH]1)Nc1ccc2c(c1)OCCO2`, which inhibition is on record?
Answer: -0.7%

Question: How did the inhibition turn out when `O=C(CSc1nc2ccccc2[nH]1)Nc1ccc2c(c1)CCC2` was run?
Answer: 1.81%

Question: With `CCC(C)c1c(O)nc(SCC(=O)Nc2ccccc2)[nH]c1=O` (centres undefined) as the compound, how does the inhibition read?
Answer: 25.4%

Question: `Cc1coc(C)c1C(=O)CC1(O)C(=O)Nc2cc(Cl)cc(Cl)c21` (centres undefined) was tested. Which inhibition did it give?
Answer: -6.03%

Question: `Cc1ccc(S(=O)(=O)N(C)C)cc1NC(=O)COc1ccc(-c2nnco2)cc1` was tested. Which inhibition did it give?
Answer: -1.3%

Question: With `CC(NS(=O)(=O)c1ccc([N+](=O)[O-])cc1)C(=O)NN` (centres undefined) as the compound, how does the inhibition read?
Answer: 5.26%

Question: With `O=C1NC(=S)N/C1=C/c1cccn1-c1ccc([N+](=O)[O-])cc1` as the compound, how does the inhibition read?
Answer: -21%

Question: Which inhibition does the source give for `COc1ccc(OC)c(/C=C/C(=O)OCC(=O)Nc2ccc(Cl)c(S(=O)(=O)N(C)C)c2)c1` here?
Answer: 5.28%

Question: For `Cc1cc(C)n(C(=O)c2ccc(C)o2)n1`, which inhibition is on record?
Answer: 6.21%

Question: For `Cc1ccc(S(=O)(=O)c2ccc(NN)cc2)cc1`, which inhibition is on record?
Answer: 20.8%

Question: With `Cc1ccc(C2N(c3nccs3)C(=O)C3CCCN32)cc1` (centres undefined) as the compound, how does the inhibition read?
Answer: -15.4%

Question: With `Fc1ccc(COc2ccccc2C(=S)N2CCCC2)cc1` as the compound, how does the inhibition read?
Answer: 10.6%

Question: How did the inhibition turn out when `CN(C)S(=O)(=O)c1ccc(C(=O)NCc2ccccn2)cc1` was run?
Answer: -3.48%

Question: How did the inhibition turn out when `Cc1cc2c(cc1C)-c1c(ssc1=Nc1ccc(S(N)(=O)=O)cc1)C(C)(C)N2` was run?
Answer: -1.4%

Question: Which inhibition does the source give for `CC(=O)NS(=O)(=O)c1ccc(NS(=O)(=O)c2ccc(F)cc2)cc1` here?
Answer: -13%

Question: How did the inhibition turn out when `Cc1ccc(S(=O)(=O)NC(=O)Nc2cc(C)ccc2F)cc1` was run?
Answer: -4.66%

Question: How did the inhibition turn out when `CC(=O)NS(=O)(=O)c1ccc(N=c2ssc3c2-c2cc(C)ccc2NC3(C)C)cc1` was run?
Answer: 55%

Question: How did the inhibition turn out when `Cc1nn(-c2ccc(Cl)c(Cl)c2Cl)c(=O)c2ccccc12` was run?
Answer: -4.32%

Question: How did the inhibition turn out when `N#CC(C#N)=Cc1ccc(OC(=O)c2ccccn2)cc1` was run?
Answer: 15.9%

Question: With `COc1cc2c(cc1OC)C1(Nc3c-2c(-c2ccccc2)nn3-c2ccccc2)C(=O)Nc2ccccc21` (centres undefined) as the compound, how does the inhibition read?
Answer: 0.95%

Question: `O=C(COC(=O)c1cnccn1)Nc1ccc2c(c1)OCO2` was tested. Which inhibition did it give?
Answer: 13.5%

Question: Which inhibition does the source give for `CCOc1ccc(CCNC(=O)CN(C)S(=O)(=O)c2ccc3c(c2)CCC(=O)N3)cc1OCC` here?
Answer: -8.18%

Question: For `COC(=O)CN(Cc1ccccc1)S(=O)(=O)c1ccc(OC)c(OC)c1`, which inhibition is on record?
Answer: -2.5%

Question: How did the inhibition turn out when `O=S(=O)(c1cccs1)N1CCN(c2ncccn2)CC1` was run?
Answer: -7.79%

Question: Which inhibition does the source give for `COc1ccc(C(=O)Nc2ccccc2N2CCOCC2)cc1[N+](=O)[O-]` here?
Answer: 7.12%

Question: For `CCOC(=O)c1c(-c2cccs2)csc1NC(C)=O`, which inhibition is on record?
Answer: -14.7%

Question: With `CCOC(=O)c1c(-c2cccs2)csc1NC(=O)CC(C)C` as the compound, how does the inhibition read?
Answer: 7.23%

Question: With `Cc1ccc(OCCCN2C(=O)C(=O)c3cccc(C)c32)cc1` as the compound, how does the inhibition read?
Answer: 13.8%

Question: `OC1NC(=S)N(c2ccccc2)C1O` (centres undefined) was tested. Which inhibition did it give?
Answer: 8.92%

Question: For `COc1ccc(C2NC(=S)N3C(c4ccc(OC)cc4)NC(=S)N23)cc1` (centres undefined), which inhibition is on record?
Answer: 34.8%

Question: For `COc1cccc(CC(NC(C)=O)C(=O)NC2CCN(c3nnnn3-c3ccccc3)CC2)c1` (centres undefined), which inhibition is on record?
Answer: 5.55%

Question: For `CN(CCC#N)CC(=O)Nc1ccc(NC(=O)CN(C)CCC#N)cc1`, which inhibition is on record?
Answer: -4.87%

Question: `NC(=O)c1ccc(-c2ccccc2F)cc1` was tested. Which inhibition did it give?
Answer: 6.07%

Question: `O=S1(=O)N=C(Nc2ccc(O)c(CN3CCCCC3)c2)c2ccccc21` was tested. Which inhibition did it give?
Answer: 18.9%

Question: How did the inhibition turn out when `COC(=O)c1c(NC(=O)CSc2nnc(C)c(=O)[nH]2)sc(C)c1C` was run?
Answer: 21.5%

Question: With `CCOC(=O)c1c(NC(=O)CSc2nnc(C)s2)sc2c1CCCCC2` as the compound, how does the inhibition read?
Answer: -4.03%

Question: With `Cc1nnc(SCC(=O)Nc2sc3c(c2C(N)=O)CCCC3)[nH]c1=O` as the compound, how does the inhibition read?
Answer: 49.5%

Question: For `CCOC(=O)c1c(NC(=O)CSc2nnc(C)c(=O)[nH]2)sc(C)c1C`, which inhibition is on record?
Answer: 11.9%

Question: How did the inhibition turn out when `Cc1ccc(C(=O)c2cn[nH]c2-c2ccccc2O)cc1` was run?
Answer: 44.9%

Question: Which inhibition does the source give for `CCOC(=O)C1(C(=O)OCC)C(c2ccccc2)CC(O)N1C(C)=O` (centres undefined) here?
Answer: 1.54%

Question: For `NC(=O)c1ccc(NC(=O)c2ccccc2S(=O)(=O)c2ccccc2[N+](=O)[O-])cc1`, which inhibition is on record?
Answer: 9.64%

Question: How did the inhibition turn out when `O=C(O)CC/C(=N\NC(=O)c1ccccc1)c1cccs1` was run?
Answer: 18.4%

Question: `COC(=O)N/N=C(\CCC(=O)O)c1cccs1` was tested. Which inhibition did it give?
Answer: 6.69%

Question: `Brc1ccc(/C=N/Nc2ncnc3c2cnn3Cc2ccccc2)cc1` was tested. Which inhibition did it give?
Answer: -4.47%

Question: Which inhibition does the source give for `COc1ccccc1NC(=O)CSc1nc(N)cc(N)n1` here?
Answer: 10.8%

Question: `CC(C)c1ccc(C(=O)CSc2n[nH]c(-c3ccncc3)n2)cc1` was tested. Which inhibition did it give?
Answer: 6.54%

Question: How did the inhibition turn out when `Cc1nnc(SCC(=O)c2ccc(C(C)C)cc2)s1` was run?
Answer: -0.89%

Question: `O=C(CSc1ccccc1)Nc1ccccc1C(=O)O` was tested. Which inhibition did it give?
Answer: 18.8%

Question: For `CC(C)c1nc(SCC(=O)Nc2ccc([N+](=O)[O-])cc2Br)n[nH]1`, which inhibition is on record?
Answer: 6%

Question: With `Nc1nc(SCC(=O)Nc2ccc([N+](=O)[O-])cc2Br)n[nH]1` as the compound, how does the inhibition read?
Answer: 10.2%

Question: How did the inhibition turn out when `COc1ccccc1NC(=O)CSc1ncn(-c2ccccc2)n1` was run?
Answer: 5.61%

Question: Which inhibition does the source give for `NC(=O)SCC(=O)Nc1ccccc1C(=O)O` here?
Answer: 9.51%

Question: How did the inhibition turn out when `Cc1cc(C)cc(N2C(=O)CC(N(C(=O)c3ccco3)c3cc(C)cc(C)c3)C2=O)c1` (centres undefined) was run?
Answer: 3.47%

Question: For `CC(C)c1ccc(Nc2ncccc2C(=O)O)cc1`, which inhibition is on record?
Answer: 13.8%

Question: With `CC1CN(Cc2ccc(C#N)cc2Cl)CC(C)O1` (centres undefined) as the compound, how does the inhibition read?
Answer: -2.17%

Question: How did the inhibition turn out when `C/C(CCN1CCc2nc(-c3ccccc3)c(-c3ccccc3)cc2C1)=N\O[C@H](C)c1cn([C@H](CO)Cc2ccccc2)nn1` was run?
Answer: 12.6%

Question: `Cc1oc(C)c(C(N)=O)c1C(N)=O` was tested. Which inhibition did it give?
Answer: -4.4%

Question: For `O=C(CSc1ncccn1)Nc1ncc(C(F)(F)F)cc1Cl`, which inhibition is on record?
Answer: -4.61%

Question: How did the inhibition turn out when `COc1ccc(NC(=O)CSc2nc(O)cc(=O)[nH]2)c(OC)c1` was run?
Answer: 14.7%

Question: `COc1ccccc1N1CCN(C(=O)CSc2nc(C)cc(=O)[nH]2)CC1` was tested. Which inhibition did it give?
Answer: 12.1%

Question: For `O=C(CSc1ncccn1)Nc1ccc(S(=O)(=O)N2CCCCC2)cc1`, which inhibition is on record?
Answer: -1.15%

Question: How did the inhibition turn out when `COc1ccccc1N1CCN(C(=O)CSc2nc(N)cc(=O)[nH]2)CC1` was run?
Answer: -20.8%

Question: Which inhibition does the source give for `Cc1cc(C)nc(SCC(=O)Nc2ccc(S(=O)(=O)N3CCCCC3)cc2)n1` here?
Answer: -1.67%

Question: How did the inhibition turn out when `Nc1nc(SCC(=O)Nc2ncc(C(F)(F)F)cc2Cl)n[nH]1` was run?
Answer: 1.49%

Question: How did the inhibition turn out when `COc1ccccc1NC(=O)CSc1nccc(=O)[nH]1` was run?
Answer: 28.1%

Question: Which inhibition does the source give for `CC1=C(C(=O)OCc2ccccc2)C(c2ccoc2)C(C#N)=C(N)O1` (centres undefined) here?
Answer: 5.93%

Question: `CC(NC(=O)C(=O)N/N=C\c1ccc([N+](=O)[O-])cc1)c1ccccc1` (centres undefined) was tested. Which inhibition did it give?
Answer: 9.58%

Question: How did the inhibition turn out when `CCOC(=O)/C(=C\c1cccnc1)C(=O)c1cc(C(C)=O)c(Nc2ccccc2)s1` was run?
Answer: -7.24%

Question: With `Cc1ccc(NC(=O)COC(=O)Cc2csc(-c3ccc(Cl)cc3)n2)cc1C` as the compound, how does the inhibition read?
Answer: 5.09%

Question: How did the inhibition turn out when `CCOC(=O)N1CCC(N(C(=O)Nc2cccc(OC)c2)C(C)CC)CC1` (centres undefined) was run?
Answer: 7.02%

Question: With `CCN(CC)CCN1C(=O)C(=O)/C(=C(/O)c2ccncc2)C1c1ccccc1` (centres undefined) as the compound, how does the inhibition read?
Answer: 45.4%

Question: Which inhibition does the source give for `Nc1cc(=O)[nH]c(SCC(=O)Nc2nnc(-c3ccccc3)s2)n1` here?
Answer: 34.9%

Question: With `CCC1CCCCN1S(=O)(=O)c1ccc(NC(=O)CSc2ncccc2C(=O)O)cc1` (centres undefined) as the compound, how does the inhibition read?
Answer: -3.83%

Question: With `O=C(CSc1nc(-c2ccccc2)c(-c2ccccc2)o1)Nc1nnc(-c2ccccc2)s1` as the compound, how does the inhibition read?
Answer: 5.34%

Question: With `CC1CCN(S(=O)(=O)c2ccc(NC(=O)Cc3ccccc3)cc2)CC1` as the compound, how does the inhibition read?
Answer: 2.2%

Question: Which inhibition does the source give for `CC(=O)N1c2ccccc2C(=O)C1N1CCCCC1` (centres undefined) here?
Answer: 7.9%

Question: `CCn1c(SCC(=O)c2[nH]c(C)c(C(C)=O)c2C)nnc1-c1cccs1` was tested. Which inhibition did it give?
Answer: 12.2%

Question: For `CC(C)CCNC(=O)C1CC(c2cccc([N+](=O)[O-])c2)=NO1` (centres undefined), which inhibition is on record?
Answer: 3.11%

Question: Which inhibition does the source give for `O=C(CC12CC3CC(C1)CC(CC(=O)N1CCCC1)(C3)C2)N1CCCC1` here?
Answer: 1.98%

Question: With `NC(=O)CC[C@H](NC(=O)c1ccc(F)cc1)C(=O)OCC(=O)Nc1ccc(N2CCOCC2)cc1` as the compound, how does the inhibition read?
Answer: -1.82%

Question: Which inhibition does the source give for `C=C(C)c1cccc(C(C)(C)NC(=O)NCc2ccncc2)c1` here?
Answer: 5.4%

Question: `Fc1ccccc1-c1[nH]ncc1-c1nnnn1-c1ccccc1` was tested. Which inhibition did it give?
Answer: 6.84%

Question: `COc1ccc(N2CCN(c3oc(-c4ccccc4OC)nc3C#N)CC2)cc1` was tested. Which inhibition did it give?
Answer: 0.71%
